Screens deposited in PubChem BioAssay by National Center for Advancing Translational Sciences (NCATS).
Pol eta inh = blocks human DNA polymerase eta activity; Q9Y253; recombinant Pol eta, fluorescent DNA replication assay; Potency, µM (titrated, usually from 114 µM), for the others: top-dose activity change, negative = inhibition, most hits filed as inhibitors; hit rate 1.2% among 390,000; AID 588591; note: % is set by controls: 0 for no effect and ±100 for the full control effect
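Pol eta at 10 nM preincubated with compounds 15 min at room temperature; reaction started with fluorescent substrate (50 nM final) and read kinetically at 0 and 10 min.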
Pol kappa inh = inhibitors of human DNA polymerase kappa | Q9UBT6 | purified Pol kappa, fluorescent DNA synthesis assay, 10 min | Potency, µM (doses to about 107 µM), for the others: at the top dose activity, negative = inhibition, actives largely listed as inhibitors | hit rate 0.53% among 400,000; note: % is set by controls: 0 for no effect and ±100 for the full control effect
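Inhibition of 10 nM Pol kappa is measured by a fluorescent read-out at 0 and 10 min following addition of 50 nM substrate (final), with a 15-min room-temperature compound preincubation.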
POLB inh = DNA polymerase beta (human) inhibition. Pol beta primer extension/strand displacement, fluorescence kinetic. hit rate 1.3% among 340,000. Potency, µM (doses to about 114 µM), without a hit: top-dose activity change, negative = inhibition, actives largely listed as inhibitors. P06746; note: % is set by controls: 0 for no effect and ±100 for the full control effect
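Preincubation: enzyme (10 nM) with compound, 15 min, RT. Reaction: substrate added to 50 nM final. Reads: 0 and 10 min. Analysis: normalized, Hill fit.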
Pol iota inh = DNA polymerase iota (human) inhibition. AID 588590. Pol iota fluorescent replication assay, 10 min. Potency, µM (series often up to 115 µM), for inactives: at the highest dose activity, negative = inhibition, hits mostly inhibitors. hit rate 1% among 390,000
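Fluorescent replication assay read twice, at 0 min and 10 min after adding 50 nM (final) substrate. Enzyme (10 nM) and compounds were first incubated 15 min at room temperature; enzyme-free buffer wells were negative controls.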
WRN helicase inh = inhibitors of human WRN helicase | Q14191 | WRN helicase unwinding, fluorescent forked duplex, kinetic | Potency, µM (top dose mostly 114 µM), inactives show at the highest dose activity change, negative = inhibition, most hits filed as inhibitors | hit rate 0.46% among 360,000 | AID 651768; note: % is set by controls: 0 for no effect and ±100 for the full control effect; nearly all actives have a fitted effect of over 55% in size
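Screening of the MLSMR collection measured strand separation of a quenched forked DNA duplex (100 nM) by 20 nM WRN with 2 mM ATP, all final. Compounds were preincubated with enzyme 15 min at room temperature.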
* hit, by the source's call; ? = inconclusive; . = no result shown; ! = repeats disagree; [ ] = remark or other dose. An excerpt weighted towards active compounds, which were near 2.3% of everything screened. Calls come from the whole dose curve; as a rule, active = well fitted curve in the direction sought with a large enough effect; inconclusive = small, poorly fitted or top-dose-only effect, or another doubt; inactive = no such curve, though single readings can be large; an effect the other way counts as inactive or inconclusive. Potency is the fitted concentration of half-maximal effect.

SMILES	Pol eta inh	Pol kappa inh	POLB inh	Pol iota inh	WRN helicase inh
O=C(c1ccco1)[C@@H]1[C@@H]2C(=O)N(c3ccccc3)C(=O)[C@@H]2C2c3ccccc3C=CN21 (stereo partly specified)	?	-13%	36%	13µM*	-14%
COc1ccc(NCc2ccc([N+](=O)[O-])s2)c(OC)c1	?	-28%	22µM*	-9%	-32%
CCN(CC)CCN(C)c1ccc(/C=C/c2ccnc3ccccc23)cc1	.	-3%	.	-11%	.
O=S(=O)(c1ccc(-c2ccon2)s1)N1CCN(c2ccncc2)CC1	-35%	-6%	13%	40µM*	-10%
O=C(NN=C1CCCC1)c1cc(-c2ccc(F)cc2)nc2ccccc12	-2%	-6%	15%	6%	-6%
O=C(O)/C(=C\c1cccc(F)c1)c1ccc(S(=O)(=O)N2CCCCC2)s1	?	-20%	22µM*	?	?
O=Cc1ccccc1OCCOc1ccccc1C=O	-7%	-2%	3%	2%	-14%
COc1cccc(CNC(=O)c2nnn(CC(=O)Nc3ccc(C)c(C)c3)c2N)c1	?	-17%	25µM*	?	-22%
O=C(COC(=O)c1ccc([N+](=O)[O-])s1)c1ccc[nH]1	20µM*	-29%	.	89µM*	-6%[11.6 µM]
CN(C)[C@H]1C(=O)C(C(=O)NCN2CCCC2)=C(O)[C@]2(O)C(=O)C3=C(O)c4c(O)cccc4[C@@](C)(O)[C@H]3C[C@@H]12	.	4.7µM*	.	.	.
COCCN(C(=O)COC(=O)/C=C/c1ccc(C)o1)c1c(N)n(Cc2ccccc2)c(=O)[nH]c1=O	-11%	-7%	-6%	79µM*	-1%
Cc1cc(C)nc(SCCc2ccncc2)n1	-11%	2%	-2%	22µM*	0%
COc1ccc(-c2coc3cc(O)ccc3c2=O)c(O)c1O	.	1.8µM*	.	.	.
CC[C@H](C)[C@H](NC(=O)[C@H](CCC(=O)O)NC(=O)[C@@H](N)CO)C(=O)N[C@@H](CCC(N)=O)C(=O)N[C@@H](CC(C)C)C(=O)N[C@@H](CCSC)C(=O)N[C@@H](Cc1cnc[nH]1)C(=O)N[C@@H](CC(N)=O)C(=O)N[C@@H](CC(C)C)C(=O)NCC(=O)N[C@@H](CCCCN)C(=O)N[C@@H](Cc1cnc[nH]1)C(=O)N[C@@H](CC(C)C)C(=O)N[C@@H](CC(N)=O)C(=O)N[C@@H](CO)C(=O)N[C@@H](CCSC)C(=O)N[C@@H](CCC(=O)O)C(=O)N[C@@H](CCCNC(=N)N)C(=O)N[C@H](C(=O)N[C@@H](CCC(=O)O)C(=O)N[C@@H](Cc1c[nH]c2ccccc12)C(=O)N[C@@H](CC(C)C)C(=O)N[C@@H](CCCNC(=N)N)C(=O)N[C@@H](CCCCN)C(=O)N[C@@H](CCCCN)C(=O)N[C@@H](CC(C)C)C(=O)N[C@@H](CCC(N)=O)C(=O)N[C@@H](CC(=O)O)C(=O)N[C@H](C(=O)N[C@@H](Cc1cnc[nH]1)C(=O)N[C@@H](CC(N)=O)C(=O)N[C@@H](Cc1ccccc1)C(=O)O)C(C)C)C(C)C	.	12%[60.1 µM]	.	.	.
O=C(CCS(=O)(=O)c1ccccc1)Nc1nc2cc3c(cc2s1)OCO3	?	-17%	?	71µM*	-31%
COc1ccc(CCn2c(C3CCCCC3)nc3c(c(=O)c4ccccc4n3C)c2=O)cc1	-5%	3%	?	15%	-7%
CCOc1cc(OCC)c(C(=O)CCC(=O)O)cc1OCC	.	7%[19.4 µM]	.	.	.
O=C1c2ccccc2-c2n[nH]c3cccc1c23	?	?	32µM*	?	-3%[11.6 µM]
COc1ccc(C(CC(=O)Nc2ccc(OC)c(OC)c2)N2Cc3ccccc3C2=O)cc1 (stereo unspecified)	4%	-6%[60.1 µM]	4%	8%	.
COc1cccc2cc(C(=O)NCc3ccco3)c(=O)oc12	0%	0%	-4%	10%	3%
C[C@@H]1O[C@@H](O[C@H]2[C@H](O)[C@@H](O)[C@H](Oc3c(-c4ccc(O)c(O)c4)oc4cc(O)cc(O)c4c3=O)O[C@@H]2CO)[C@H](O)[C@H](O)[C@H]1O	?	?	.	?	-16%
COc1ccccc1CNC(=O)C(=O)NCC(c1ccc2c(c1)OCO2)N1CCOCC1 (stereo unspecified)	9%	3%[60.1 µM]	6%	9%	.
O=C(N/N=C/c1cccc([N+](=O)[O-])c1)c1ccc(Br)cc1	-16%	?	-29%	?	-29%
O=C(COC(=O)Cc1c(Cl)cccc1Cl)NCc1ccco1	35µM*	?	.	45µM*	-8%[11.6 µM]
CCOC(=O)C1=C(O)c2ccccc2C(=O)/C1=C\c1ccc(CC)cc1	?	-19%	-19%	?	56µM*
SMILES	Pol eta inh	Pol kappa inh	POLB inh	Pol iota inh	WRN helicase inh
O=C(NCc1ccco1)C1c2ccccc2Oc2ccccc21	7.9µM*	?	18µM*	?	?
CC(=O)Nc1ccc2c(c1)OCCO2	-17%	-6%	11%	16%	4%
Cc1ccc(-c2cc3ncc4c(n3n2)-c2cc(Cl)ccc2OC4)cc1	-12%	12%	5%	27%	.
O=S(=O)(Nc1ccccc1)c1ccc(-c2cnc(C3CC3)o2)cc1	-13%	8%	5%	79µM*	2%
CC(=O)C(C(C)=O)C1(O)C(=O)c2ccccc2C1=O	89µM*	-2%	?	3.2µM*	9%
COC(=O)c1ccc(N/N=C/c2cc([N+](=O)[O-])cc(OC)c2O)cc1	-11%	-1%	?	7%	6%
CN(C(=S)NC(=O)c1ccc(F)cc1)C1CCCCC1	-1%	-1%	-21%	-6%	7%
O=C(O)[C@H]1O[C@@H](Oc2ccc3ccc(=O)oc3c2)[C@H](O)[C@@H](O)[C@@H]1O	.	17%[60.1 µM]	.	.	.
O=C(COC(=O)c1ccc(Cl)nc1)Nc1ncc(Cl)cc1Cl	35µM*	-10%	?	87%	-6%[11.6 µM]
CCCSc1nc2sc3c(c2c(=O)[nH]1)CC(C)CC3 (stereo unspecified)	-17%	1%	5%	30%	5%
CNc1ccc(C(=O)Oc2cc(O/N=[N+](\[O-])N(C)C)c([N+](=O)[O-])cc2[N+](=O)[O-])cc1	.	-5%	.	59%	.
CCN(CC)c1ccc(C(=O)c2ccccc2C(=O)O)c(O)c1	-14%	-3%	9%	-8%	-9%
N=C1SC(c2ccccc2)C(=O)N1c1ncc(Cc2ccccc2)s1 (stereo unspecified)	0%	-42%	50µM*	2%	?
Cc1ccccc1OCC(=O)NCC(=O)OCC(=O)c1ccc(Br)cc1	.	5%	.	16%	.
CC12CCC(C(=O)NCc3ccc4c(c3)OCO4)(OC1=O)C2(C)C (stereo unspecified)	-6%	-18%	36%	89µM*	-7%
CN(C)CCNC(=O)c1ccc2c(c1)NC(=O)C(CS(=O)(=O)Cc1cccc(Br)c1)N2 (stereo unspecified)	-25%	-5%[60.1 µM]	-18%	-1%	.
CCOc1ccc(C=NNc2ccc(S(=O)(=O)Nc3ccccc3C(=O)O)cc2[N+](=O)[O-])cc1	-12%	-14%	.	?	-28%
O=c1oc2c3c4c(cc2s1)CCCN4CCC3	?	?	22µM*	11µM*	?
CCc1cccc(NC(=O)CN2C(=O)CCc3cc(S(=O)(=O)N4CCOCC4)ccc32)c1	-19%	-4%[60.1 µM]	6%	24%	.
O=S(=O)(c1ccc(-c2csc(=Nc3ccc(OC(F)(F)Cl)cc3)n2CCCO)cc1)N1CCCC1	-19%	6%	?	-14%	.
CCCN(CC(=O)Nc1ccccc1C)C(=O)Cc1c(C)nc2ccccc2c1C	?	-32%	.	79µM*	5%[11.6 µM]
C=C1C=C(C(F)F)n2ncc(C(=O)N3CCc4ccccc4C3)c2N1	.	2%	.	10%	.
O=C(NCCc1ccccc1)C(c1cccs1)N(C(=O)c1csnn1)C1CC1 (stereo unspecified)	-1%	-7%	21%	89µM*	8%
COc1ccc(-n2c(C)cc(/C=N/Nc3nnc(C)n3N)c2C)cc1	-9%	-16%	-28%	22µM*	-35%
O=C1C2=C(C(=O)c3ccccc31)C1O[C@](c3ccsc3)(Cc3c1ccc1ccccc31)O2	.	.	3.2µM*	.	.
COc1ccc(-c2nnc(SCC(=O)Nc3c(C)cccc3C)nc2-c2ccc(OC)cc2)cc1	-20%	-13%	-13%	-22%	.
C=CC(C)=C[C@@]1(C)SC(=O)C(C)=C1O	.	-8%[60.1 µM]	.	.	.
Cc1cccc(C(=O)OCC(=O)NCc2ccco2)c1	16µM*	?	.	79µM*	6%[11.6 µM]
